From PubChem
VDR inh – inhibitors of human vitamin D receptor; VDR-SRC2-3 peptide fluorescence polarization, 2 h; 400,000 compounds, 0.93% hits; Potency, µM, most hits filed as inhibitors; P11473
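Fluorescence polarization assay measuring small-molecule disruption of VDR binding to the coregulator peptide SRC2-3. Compounds were pin-transferred (23 nl) into the reagent mix and incubated 2 h at room temperature before reading.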
MBNL1 CUG block – MBNL1-poly(CUG) RNA binding inhibition; Q9NR56; TR-FRET MBNL1-His/biotin-(CUG)12 binding, 665/545 ratio; Potency, µM (titrated, usually from 57.5 µM), usual class: inhibitors; 280,000 compounds, 0.036% hits; AID 2675; active = well fitted inhibition curve with a large enough effect in the signal ratio, with a control signal flat, not every such curve was filed as active; inconclusive = small, poorly fitted or top-dose-only effect, or effect the other way, or a change in a side signal; inactive = no such curve, though single readings can be large or run the other way; the % refers to the signal ratio
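MBNL1-His + Biotin-(CUG)12, cpd titration 92 nM–58 uM; Tb anti-His Ab 0.055 ng/ul, SA-XL665 5 nM (final); 60 min RT; ratiometric 665/545 nm, Ex 340 nm; normalized to buffer and full-complex controls.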
PLK1 PBD inh – PLK1 (human) polo-box domain binding inhibition; Plk1 PBD binding of FITC phosphopeptide, fluorescence polarization; 360,000 compounds, 2.8% hits; Potency, µM, usual class: inhibitors; note: series mostly up to about 57 µM; nearly all actives have a fitted effect of over 65% in size
CBFb-RUNX1 inh – blocks binding between human CBF-beta and RUNX1 | Q01196+Q13951 | Potency, µM (series often up to 59.8 µM), most hits filed as inhibitors | AlphaScreen CBFb-His/RUNX1-biotin binding, biochemical | 230,000 tested, under 10 active | AID 1477
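Compounds were screened at multiple concentrations against a preformed CBF-beta(His)/RUNX1(biotin) complex (30 nM of each) for 15 min at room temperature, followed by 90 min with nickel and streptavidin beads and AlphaScreen reading.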
KCNH2 3.1 block – blocks the human KCNH2 3.1 channel isoform; U2OS KCNH2 3.1, thallium flux FluxOr; stronger effect = lower value; activity change, % (tested at about 1.8 µM); 340,000 compounds, 0.95% hits; AID 720553;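 active = maximum activity change below -70%; inconclusive = maximum activity change from -70% to -50%; inactive = maximum activity change above -50%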;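 note: thallium influx rate constant from kinetic fluorescence after stimulation buffer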
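Channel expression came from 3.1 mutant virus (1.77 x 10^8 /mL) applied to suspended U2OS cells for 4 h. Flux was tracked with FluxOr dye plus Red40 quencher, and kinetic rate constants normalized to controls.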
hERG WT inh – KCNH2 (human, wildtype) channel inhibition; Q12809; U2OS, BacMam KCNH2, thallium flux FluxOr; stronger effect = lower value; activity change, % at 1.84 µM; 340,000 compounds, 0.37% hits; AID 720551;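 active = maximum activity change below -70%; inconclusive = maximum activity change between -70% and -50%; inactive = maximum activity change above -50%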
Target sequence (Q12809 whole entry, looked up): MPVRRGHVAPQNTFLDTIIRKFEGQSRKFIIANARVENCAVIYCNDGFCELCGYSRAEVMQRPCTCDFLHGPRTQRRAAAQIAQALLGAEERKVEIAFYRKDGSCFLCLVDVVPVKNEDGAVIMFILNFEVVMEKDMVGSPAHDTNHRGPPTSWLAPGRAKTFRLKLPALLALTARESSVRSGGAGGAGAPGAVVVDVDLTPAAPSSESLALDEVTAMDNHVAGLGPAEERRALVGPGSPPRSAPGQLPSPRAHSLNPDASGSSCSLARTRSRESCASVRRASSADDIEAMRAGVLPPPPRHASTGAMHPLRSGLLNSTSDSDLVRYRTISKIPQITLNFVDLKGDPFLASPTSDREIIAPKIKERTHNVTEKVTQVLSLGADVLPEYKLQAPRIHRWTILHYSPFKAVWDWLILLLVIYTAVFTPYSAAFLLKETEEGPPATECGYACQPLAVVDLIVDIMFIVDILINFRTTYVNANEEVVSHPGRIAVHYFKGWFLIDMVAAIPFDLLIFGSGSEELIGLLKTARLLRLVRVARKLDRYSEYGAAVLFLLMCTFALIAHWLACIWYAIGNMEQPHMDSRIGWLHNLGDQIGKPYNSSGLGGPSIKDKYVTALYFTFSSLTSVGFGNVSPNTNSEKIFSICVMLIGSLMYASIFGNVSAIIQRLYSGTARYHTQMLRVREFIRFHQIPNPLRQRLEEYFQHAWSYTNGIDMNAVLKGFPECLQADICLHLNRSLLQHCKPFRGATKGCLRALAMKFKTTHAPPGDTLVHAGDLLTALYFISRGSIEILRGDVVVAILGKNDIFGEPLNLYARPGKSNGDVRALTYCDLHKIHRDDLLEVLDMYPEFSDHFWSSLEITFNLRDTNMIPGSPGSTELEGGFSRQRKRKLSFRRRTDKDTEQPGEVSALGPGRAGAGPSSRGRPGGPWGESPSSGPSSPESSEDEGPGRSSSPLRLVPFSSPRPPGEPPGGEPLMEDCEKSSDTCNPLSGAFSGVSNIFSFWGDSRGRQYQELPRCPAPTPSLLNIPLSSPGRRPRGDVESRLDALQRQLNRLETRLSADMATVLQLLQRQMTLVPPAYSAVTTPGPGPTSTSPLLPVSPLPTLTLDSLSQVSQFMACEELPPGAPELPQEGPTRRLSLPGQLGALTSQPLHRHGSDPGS
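U2OS cells transduced with wild-type KCNH2 virus are loaded with FluxOr dye for 45 min, and thallium flux is measured in kinetic reads before and after stimulation buffer. Rate constants are normalized to DMSO controls.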
Of the large screens only hits and unclear results are named; the others gave an inactive call. Sampled rows, rich in hits. Any-hit rate of the full collection: about 3.8%. Unless noted, calls come from the whole dose curve; as a rule, active = well fitted curve in the direction sought with a large enough effect; inconclusive = small, poorly fitted or top-dose-only effect, or another doubt; inactive = no such curve, though single readings can be large; an effect the other way counts as inactive or inconclusive.

CCOc1ccc(-n2c(=S)sc3c(=O)n(-c4ccc(F)cc4)c(SCC(=O)O)nc32)cc1	MBNL1 CUG block inconclusive, hERG WT inh -239 (no result: CBFb-RUNX1 inh)
O=C1/C(=C\c2cc(Br)cc(Br)c2O)SC(=S)N1Cc1ccccc1	VDR inh 50µM, PLK1 PBD inh 9.5µM (no result: CBFb-RUNX1 inh)
COc1cc(C(=O)Nc2ccc3c(c2)Cc2ccccc2-3)cc(OC)c1OC	KCNH2 3.1 block -91.3 (no result: MBNL1 CUG block)
COc1cc(NS(=O)(=O)c2ccc(NC(=O)COc3ccc(Cl)cc3Cl)cc2)nc(OC)n1	none (no result: MBNL1 CUG block, PLK1 PBD inh, CBFb-RUNX1 inh, KCNH2 3.1 block, hERG WT inh)
CCOC(=O)CN1C(=O)S/C(=C/c2ccc(OC)c([N+](=O)[O-])c2)C1=O	none (no result: MBNL1 CUG block, KCNH2 3.1 block)
O=S(=O)(c1ccc2nc(COc3ccc(Cl)cc3Cl)[nH]c2c1)N1CCOCC1	none
Cc1ccc(CN2CCCn3nc(C(=O)NCCC(C)C)cc3C2=O)cc1	none (no result: MBNL1 CUG block, PLK1 PBD inh, CBFb-RUNX1 inh, KCNH2 3.1 block, hERG WT inh)
CN(CCCNC(=O)C1CCN(S(=O)(=O)c2cccc3nsnc23)CC1)Cc1ccccc1	MBNL1 CUG block inconclusive
CCOC(=O)C1CCN(C(=O)c2ccc3c(=O)n4nc(Nc5ccccc5)sc4nc3c2)CC1	KCNH2 3.1 block -79 (no result: MBNL1 CUG block, CBFb-RUNX1 inh)
CC(Sc1nc(-c2ccccc2)cc(C(F)(F)F)n1)C(=O)O (stereo unspecified)	PLK1 PBD inh 27µM
Cc1ccc(CN(C)C2CCN(C)CC2)cc1	PLK1 PBD inh 24µM (no result: CBFb-RUNX1 inh)
Cc1cccc(C(=O)NC(=S)Nc2ccc(S(=O)(=O)N(C)c3ccccc3)cc2)c1	none
CC1(C)CN=c2s/c(=C\c3ccc(Cl)cc3)c(=O)n2C1	MBNL1 CUG block inconclusive, PLK1 PBD inh 4.7µM
Cc1ccc(OCC(=O)Nc2ccc3nc(SCC(=O)N(C)c4ccccc4)sc3c2)cc1	none (no result: MBNL1 CUG block, PLK1 PBD inh, CBFb-RUNX1 inh, KCNH2 3.1 block, hERG WT inh)
CCOC(=O)NC(=O)COC(=O)CCCSc1nc2ccccc2s1	none
COc1ccc(CN(C)C2CCCCC2)cc1	VDR inh inconclusive, PLK1 PBD inh 24µM
N#Cc1c(-c2ccco2)c2c([nH]c1=S)CCCC2	MBNL1 CUG block inconclusive, PLK1 PBD inh 12µM
N#CCCN(Cc1cccnc1)C(=S)NC(=O)c1ccco1	none
O=[N+]([O-])c1cccc(C(F)(F)F)c1	none (no result: VDR inh, MBNL1 CUG block, PLK1 PBD inh, KCNH2 3.1 block, hERG WT inh)
CC1CCN(c2nc(-c3ccco3)c3c(c2C#N)CC(C)(C)OC3)CC1	VDR inh 50.1µM, PLK1 PBD inh inconclusive
COc1ccc2c(c1)C(=O)N1[C@H]3c4cc(Cl)ccc4OC[C@@H]3[C@H](c3ccccc3)[C@]1(C)C(=O)N2	KCNH2 3.1 block -85 (no result: MBNL1 CUG block, CBFb-RUNX1 inh)
CCN(CC)C(=O)c1sc(NC(=O)C(C)Sc2nc(-c3ccccc3)cc(C(F)(F)F)n2)c(C(=O)OC)c1C (stereo unspecified)	VDR inh 35µM (no result: MBNL1 CUG block, PLK1 PBD inh, CBFb-RUNX1 inh, KCNH2 3.1 block, hERG WT inh)
CCOC(=O)c1c(C)[nH]c(C)c1S(=O)(=O)NCC(=O)Nc1ccc(C)c(N(C)C)c1	none (no result: MBNL1 CUG block, PLK1 PBD inh, CBFb-RUNX1 inh, KCNH2 3.1 block, hERG WT inh)
COc1ccc(C(=O)O)cc1S(=O)(=O)NC(C)(C)C	PLK1 PBD inh 23.8µM
CCC(Oc1ccccc1)C(=O)Nc1cc(-c2ccccc2OC)nn1-c1ccccc1 (stereo unspecified)	none (no result: MBNL1 CUG block, PLK1 PBD inh, CBFb-RUNX1 inh, KCNH2 3.1 block, hERG WT inh)
Cc1ccc(C(=O)N/C(=C\c2ccc(F)cc2)C(=O)NCc2ccncc2)cc1	KCNH2 3.1 block -89.6
O=C(CSc1nnc2c(n1)[nH]c1ccccc12)NCc1ccco1	MBNL1 CUG block inconclusive, PLK1 PBD inh 30µM
Cc1cc(OC(C)C(=O)NCc2ccncc2)c2c(C)c(C)c(=O)oc2c1 (stereo unspecified)	VDR inh inconclusive, PLK1 PBD inh 12µM (no result: CBFb-RUNX1 inh)
Cc1ccc(CNC(=O)c2c(Nc3c(C)cccc3C)sc(C(=O)c3ccccc3)c2N)cc1	none (no result: MBNL1 CUG block, PLK1 PBD inh, CBFb-RUNX1 inh, KCNH2 3.1 block, hERG WT inh)
COc1ccc(-n2nc(C(=O)NCc3ccc(F)cc3Cl)c3c4ccccc4n(C)c3c2=O)cc1Cl	none (no result: MBNL1 CUG block, PLK1 PBD inh, CBFb-RUNX1 inh, KCNH2 3.1 block, hERG WT inh)
NC(=O)NC(=O)COC(=O)CCCSc1nc2ccccc2s1	PLK1 PBD inh 21.2µM (no result: MBNL1 CUG block)
CCN(CC)S(=O)(=O)c1ccc(-c2cn3cc(Cl)ccc3n2)cc1	PLK1 PBD inh 12µM (no result: CBFb-RUNX1 inh)
Cc1ccc(C(=O)N/C(=C\c2cccc([N+](=O)[O-])c2)C(=O)NCc2ccncc2)cc1	MBNL1 CUG block inconclusive, KCNH2 3.1 block -86.3
